High-throughput results as filed in PubChem BioAssay.
LDHA block = qHTS assay for inhibitors of human lactate dehydrogenase; AID 1347041, 2019; activity change, % (values are at about 110 or 230 µM); purified LDHA, NADH/diaphorase-resazurin fluorescence; stronger effect = lower value; 480,000 compounds, 0.15% hits; L-lactate dehydrogenase A chain (Homo sapiens), P00338; in the data active = activity change below about -30%; inconclusive = mostly about -25% to -30%;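 also: plate controls were DMSO wells for no effect and wells without enzyme for full effect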
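Resorufin fluorescence (ex540/em590), read at 0 and 20 min after diaphorase/resazurin addition, reports the NADH left after a 5 min room-temperature reaction of 2 nM human LDH5 with 0.06 mM NADH and 0.2 mM pyruvate.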
IDH1 R132H inh = qHTS for Inhibitors of mutant isocitrate dehydrogenase 1 (IDH1): qHTS; Potency, µM (series often up to 76.6 µM), without a hit: at the top dose activity change, negative = inhibition, usual class: inhibitors; IDH1-R132H enzyme, NADPH consumption, diaphorase/resazurin fluorescence; AID 602179, 2012; 390,000 compounds, 0.093% hits; also: potency is read from the fitted curve at half-maximal effect; % is scaled to controls: 0 for no effect and ±100 for the full control effect; nearly all actives have a fitted effect of over 65% in size
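IDH1-R132H (0.5 ug/mL dispensed) in pH 7.5 Tris buffer was preincubated 30 min with compound, then given a substrate mix of 0.016 mM NADPH and 2 mM alpha-KG for 80 min at room temperature; remaining NADPH was read by diaphorase/resazurin fluorescence.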
Vif-A3G inh = qHTS for Inhibitors of Vif-A3G Interactions: qHTS | HeLa A3G-eYFP + Vif (tagged APOBEC3G with the HIV-1 protein that degrades it), YFP fluorescence, overnight | Potency, µM (top dose mostly 46.1 µM), for the others: at the highest dose activity, negative = active, usual class: inhibitors | 410,000 compounds, 0.076% hits; also: potency is read from the fitted curve at half-maximal effect; % is scaled to controls: 0 for no effect and ±100 for the full control effect; nearly all actives have a fitted effect of over 60% in size
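Read-out is eYFP fluorescence (Ex 488/Em 500-530) from Vif-expressing HeLa A3G-eYFP cells; more signal means A3G escaped Vif-mediated degradation. Cells plated overnight, compound pinned in, incubated overnight at 37 deg C.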
PGK inhibitor = qHTS Assay to Find Inhibitors of Phosphoglycerate Kinase. PGK/GAPDH coupled, Kinase-Glo luminescence, 60 min. AID 602233, 2012. 380,000 compounds, 0.043% hits. Phosphoglycerate kinase, glycosomal (Trypanosoma brucei brucei), P07378. Potency, µM (doses to about 57.5 µM), for the others: top-dose activity change, negative = inhibition, hits mostly inhibitors; also: potency is read from the fitted curve at half-maximal effect; % is scaled to controls: 0 for no effect and ±100 for the full control effect; nearly all actives have a fitted effect of over 60% in size
Target sequence (P07378 whole entry, looked up): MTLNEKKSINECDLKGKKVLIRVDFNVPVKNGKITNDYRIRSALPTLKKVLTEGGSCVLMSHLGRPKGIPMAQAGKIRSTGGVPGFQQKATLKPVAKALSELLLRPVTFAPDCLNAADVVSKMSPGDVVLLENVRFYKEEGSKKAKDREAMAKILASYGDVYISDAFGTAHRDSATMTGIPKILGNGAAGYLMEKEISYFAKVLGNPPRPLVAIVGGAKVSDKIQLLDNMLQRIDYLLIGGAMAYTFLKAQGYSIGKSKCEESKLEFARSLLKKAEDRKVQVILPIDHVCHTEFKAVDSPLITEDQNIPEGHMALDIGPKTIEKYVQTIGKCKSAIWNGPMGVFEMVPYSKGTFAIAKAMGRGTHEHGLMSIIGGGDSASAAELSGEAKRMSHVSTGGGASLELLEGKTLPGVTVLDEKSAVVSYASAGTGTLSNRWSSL
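Recombinant glycosomal PGK reaction used 1,3-bisphosphoglycerate generated in-well by GAPDH (100nM final) in 100mM TEA pH 7.6, 5mM MgCl2, 0.01% Tween-20. After 60 minutes at room temperature, ATP was read by Kinase-Glo Plus luminescence end-point.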
Vif-APOBEC3F blk = qHTS for Inhibitors of Vif-A3F Interactions: qHTS; HeLa A3F-eYFP + Vif (tagged APOBEC3F with the HIV-1 protein that degrades it), YFP fluorescence increase; Potency, µM (doses to about 46.1 µM), for inactives: top-dose activity, negative = active; 390,000 compounds, 0.2% hits; also: potency is read from the fitted curve at half-maximal effect; % of control where 0% means no effect; nearly all actives have a fitted effect of over 65% in size
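HeLa cells stably expressing A3F-eYFP plus Vif, plated and incubated overnight at 37 deg C, then exposed to compounds overnight at 37 deg C. Blocked degradation read as raised yellow fluorescence (Ex 488/Em 500-530).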
Pin1 inh = qHTS Assay to Find Inhibitors of Pin1; Pin1 FP peptide displacement, HiFluor488, 10 min; Potency, µM (top dose mostly 115 µM), inactives show at the highest dose activity, negative = inhibition, hits mostly inhibitors; 390,000 compounds, 0.009% hits; AID 504891, 2011; active = well fitted inhibition curve with a large enough effect in the polarisation, with a control signal flat, not every such curve was filed as active; inconclusive = small, poorly fitted or top-dose-only effect, or effect the other way, or a change in a side signal; inactive = no such curve, though single readings can be large or run the other way; the % refers to the polarisation; also: potency is read from the fitted curve at half-maximal effect; % is scaled to controls: 0 for no effect and ±100 for the full control effect
Target sequence (Q13526 whole entry, looked up): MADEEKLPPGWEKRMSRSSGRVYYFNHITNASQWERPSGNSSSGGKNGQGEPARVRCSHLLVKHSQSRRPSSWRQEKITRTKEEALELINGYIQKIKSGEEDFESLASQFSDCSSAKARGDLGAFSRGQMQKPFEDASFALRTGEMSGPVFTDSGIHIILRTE
Resorufin autofl = qHTS for Inhibitors of mutant isocitrate dehydrogenase 1 (IDH1): Cherrypicks Autofluorescence Interference; Resorufin detection reagent fluorescence interference, cell-free; inhibition of signal, % at 51.2 µM; 750 tested, under 10 active; AID 623980, 2012; shares compounds with IDH1 R132H inh;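 also: 0% = wells with normal resorufin and full inhibition = wells lacking resorufin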
WT IDH1 inh = qHTS for Inhibitors of mutant isocitrate dehydrogenase 1 (IDH1): Cherrypicks in WT IDH1; 750 compounds, 9% hits; Potency, µM (series often up to 115 µM), for the others: at the highest dose activity change, negative = inhibition, hits mostly inhibitors; AID 623995, 2012; WT IDH1 enzyme, NADPH diaphorase/resazurin fluorescence; shares compounds with IDH1 R132H inh;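 also: potency is read from the fitted curve at half-maximal effect; 0% = full WT IDH1 enzyme control and full inhibition = no enzyme wells; nearly all actives have a fitted effect of over 55% in size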
IDH1 R132H conf = qHTS for Inhibitors of mutant isocitrate dehydrogenase 1 (IDH1): Confirmation of Cherrypicks | shares compounds with IDH1 R132H inh | IDH1 R132H enzyme, NADPH diaphorase/resazurin fluorescence | Potency, µM (doses to about 76.6 µM), for the others: at the highest dose activity change, negative = inhibition, actives largely listed as inhibitors | 750 compounds, 83% hits; also: potency is read from the fitted curve at half-maximal effect; nearly all actives have a fitted effect of over 50% in size
Active calls of the source: *; i = inactive; u = inconclusive; x = not tested or not shown. Rows were chosen to be rich in hits. Some 0.49% of all compounds tested hit in one or more screens of this group. Unless noted, calls follow the shape of the dose curve; as a rule, active = well fitted curve in the direction sought with a large enough effect; inconclusive = small, poorly fitted or top-dose-only effect, or another doubt; inactive = no such curve, though single readings can be large; an effect the other way counts as inactive or inconclusive.

SMILES	LDHA block	IDH1 R132H inh	Vif-A3G inh	PGK inhibitor	Vif-APOBEC3F blk	Pin1 inh	Resorufin autofl	WT IDH1 inh	IDH1 R132H conf
Cc1nc2c(c(=O)[nH]1)C(c1cc(F)ccc1F)CC(=O)N2 (configuration not stated)	4	x	x	x	x	x	x	x	x
CC(=O)c1c(C)[nH]c(C(=O)C(C)OC(=O)c2cccc(O)c2)c1C (configuration not stated)	0	x	x	x	x	x	x	x	x
CC1CN(C(=O)c2ccc(NS(=O)(=O)c3ccc(C(C)(C)C)cc3)cc2)CC(C)O1 (configuration not stated)	0	u	0%	-5%	-15%	5%	-9	7%	35µM*
N#Cc1ccccc1Cn1cc(/C=C/[N+](=O)[O-])c2ccccc21	0	28µM*	-6%	-4%	-25%	u	5	u	20µM*
CCCC(=O)C1=C(c2cccc(OC)c2)N(C(=O)CCC)n2c(C)nnc2S1	1	45µM*	4%	1%	-15%	-4%	-7	170%	45µM*
CC(NC(=O)COc1ccccc1C#N)C12CC3CC(CC(C3)C1)C2 (configuration not stated)	5	x	x	x	x	x	x	x	x
CCn1cc(C(=O)NCc2ccco2)c(=O)c2cc(S(=O)(=O)N3CCCCCC3)ccc21	-1	-23%	1%	-18%	2%	5%	x	x	x
Cc1ccc(OCCNC(=O)c2cc3ccccc3oc2=O)c(C)c1	0	x	x	x	x	x	x	x	x
COc1cc2c(-c3ccc4cc[nH]c4c3)c(-c3ccsc3)oc(=O)c2cc1OC	-1	u	1%	-3%	-5%	16%	-8	-1%	11µM*
COc1cccc(C(=O)CSc2nnc(-c3cc4ccccc4o3)n2C)c1	-1	x	x	x	x	x	x	x	x
COc1cccc(C2c3c(-c4ccccc4)n[nH]c3C(=O)N2c2ccc(C(=O)O)cc2)c1 (configuration not stated)	-3	u	1%	x	-2%	-12%	1	u	20µM*
CCCN1C(=O)c2[nH]nc(-c3cc(Cl)c(C)cc3O)c2C1c1ccc(O)c(OC)c1 (configuration not stated)	-1	26µM*	5%	-8%	2%	0%	11	u	28µM*
Oc1c(C=Nc2ccccc2)sc2ccccc12	-8	-7%	u	u	-12%	u	x	x	x
Cn1cc(-c2nc(COc3cccc4c3OC(C)(C)C4)cs2)cn1	0	x	x	x	x	x	x	x	x
CCCC1=[N+](CC(=O)c2ccccc2)CCn2cccc21	3	2%	-6%	-1%	1%	u	x	x	x
O=C(O)c1ccc(N2C(=O)c3[nH]nc(-c4ccccc4)c3C2c2ccccc2)cc1 (configuration not stated)	-13	-9%	0%	i	2%	-1%	x	x	x
CCn1cc(C(=O)NCc2ccco2)c(=O)c2cc(S(=O)(=O)N3CCC(C)CC3)ccc21	6	33µM*	-1%	-6%	-11%	3%	2	3%	18µM*
CC1=NN(c2cccc(C(=O)O)c2)C(=O)/C1=C\C=C\c1ccco1	2	6%	-5%	4µM*	u	x	x	x	x
Cc1ccc(O)c(NC(=S)NC(=O)/C=C/c2ccco2)c1	-2	4%	u	-5%	3%	2%	x	x	x
Cc1cc(NC(=O)CCC(=O)N(c2cccc(F)c2)C(C(=O)NC2CCCC2)c2ccc(C)o2)no1 (configuration not stated)	-8	u	-4%	i	4%	-2%	-1	-4%	22µM*
CC(=O)Nc1cccc(-n2cc3c(c2-c2ccccc2Cl)c(=O)n(C)c(=O)n3C)c1	-2	u	-9%	-5%	-5%	5%	0	0%	40µM*
COC(=O)c1ccc(NC(=O)C(c2ccccc2)N2Cc3ccccc3C2=O)cc1 (configuration not stated)	-14	u	-4%	3%	1%	-1%	-4	-1%	-6%
Cc1ccc(-c2c(C)n3c4c(=O)n(C)c(=O)n(C)c4nc3n2CCO)cc1	5	28%	-6%	1%	1%	3%	x	x	x
CCc1ccc(C(=O)c2cn(Cc3ccc(F)cc3)c3cc(OC)c(OC)cc3c2=O)cc1	0	u	-8%	8%	-9%	25%	-4	2%	u
COc1ccc(C2C(C#N)=C(SCC(=O)Nc3ccc(C)cc3)NC3=C2C(=O)CC(C)(C)C3)cc1 (configuration not stated)	-5	13µM*	1%	-1%	0%	28%	-4	8%	7.1µM*
O=C1/C(=C\c2ccccc2)CN(C(=O)CCN2CCCCC2)C/C1=C/c1ccccc1	3	3%	u	2%	-17%	34%	x	x	x
CCOc1ccc(S(=O)(=O)Nc2ccc(C(=O)N3CC(C)OC(C)C3)cc2)cc1 (configuration not stated)	-1	6%	-10%	i	-14%	0%	x	x	x
CCOc1cc(/C=C(\C#N)C(=O)Nc2cccc(C(=O)O)c2)cc(Br)c1OC(=O)c1ccc(OC)cc1	-5	52µM*	u	1%	u	u	8	71µM*	32µM*
C1CCCN(CCNC2CCCC2)CC1	6	x	x	x	x	x	x	x	x
Cn1cc(S(=O)(=O)c2ccccc2)c(=O)c2cc(F)c(N3CCCCCC3)cc21	3	40µM*	-1%	-1%	-5%	8%	3	3%	14µM*
